Screen size: about 5,500 compounds; about 2,000 (36%) were called active. Another 18% or so got no clear call; they are omitted. Cut-off read from the data, not from the text of the source: active = normalized growth mostly below about 0.91 (no sharp cut-off); inconclusive = no clear call, values can overlap the other calls; inactive = mostly above about 0.92. The list shows a part of the results.
Experiment: chemical genetic growth profiling, strain panel (AID 1159580);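 note: tested at 20 µM; growth read once vehicle control cultures reached saturation at 30 °C; 1 = growth at the plate median or of vehicle wells; lower values mean less growth of the strain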
Conditions: S. cerevisiae deletion strains, growth OD

Measured: normalized growth

COc1ccc(CNC(=O)/C=C/c2ccc3[nH]cc(CCN(C)C)c3c2)cc1
inactive: locus YAL040C, strain CLN3, hits give low values 1.1 | locus YCL061C, strain MRC1 (second series), hits give low values 0.991 | locus YER002W, strain NOP16, hits give low values 0.997 | locus YGR078C, strain PAC10, hits give low values 0.987 | locus YMR263W, strain SAP30, hits give low values 0.98 | locus YNL153C, strain GIM3, hits give low values 0.985 | locus YNL175C, strain NOP13, hits give low values 1.01 | locus YNL197C, strain WHI3, hits give low values 1 | locus YNL224C, strain SQS1, hits give low values 0.986 | locus YOR083W, strain WHI5 (second series), hits give low values 1.01

COC(=O)CC1C(C)(C(=O)c2ccoc2)CC2OCC34C(CC(=O)OC)C5(C)CC36OC3(C)OC1(C(OC(C)=O)C6(OC(C)=O)C5OC(=O)C(C)C)C24O3 (configuration not stated)
inactive: locus YAL021C, strain ccr4, hits give low values 0.995 | locus YAL026C, strain drs2, hits give low values 0.967 | locus YAL030W, strain snc1, hits give low values 0.975 | locus YBL061C, strain skt5, hits give low values 0.978 | locus YBR009C, strain hhf1, hits give low values 0.949 | locus YBR023C, strain chs3, hits give low values 0.987 | locus YBR171W, strain sec66, hits give low values 0.981 | locus YBR231C, strain swc5, hits give low values 0.993 | locus YBR279W, strain paf1, hits give low values 0.996 | locus YCL011C, strain gbp2, hits give low values 0.972 | locus YCL016C, strain dcc1, hits give low values 0.99 | locus YCL061C, strain MRC1, hits give low values 0.995 | locus YCL069W, strain vba3, hits give low values 0.979 | locus YCR088W, strain abp1, hits give low values 0.983 | locus YDL005C, strain med2, hits give low values 0.97 | locus YDL040C, strain nat1, hits give low values 0.986 | locus YDR001C, strain nth1, hits give low values 0.986 | locus YDR069C, strain doa4, hits give low values 0.99 | locus YDR137W, strain rgp1, hits give low values 0.975 | locus YDR159W, strain sac3, hits give low values 0.968 | locus YDR195W, strain ref2 0.944 | locus YDR297W, strain sur2, hits give low values 0.978 | locus YDR334W, strain swr1, hits give low values 0.969 | locus YDR335W, strain msn5, hits give low values 0.987 | locus YDR392W, strain spt3, hits give low values 0.911 | locus YEL003W, strain gim4, hits give low values 0.971 | locus YEL037C, strain rad23, hits give low values 0.967 | locus YEL061C, strain CIN8 (second series), hits give low values 0.975 | locus YER015W, strain faa2, hits give low values 0.987 | locus YER016W, strain bim1, hits give low values 0.98 | locus YER111C, strain swi4, hits give low values 0.959 | locus YER155C, strain BEM2 (second series), hits give low values 1.01 | locus YFR010W, strain ubp6, hits give low values 0.978 | locus YGL167C, strain pmr1, hits give low values 0.959 | locus YGL173C, strain kem1, hits give low values 0.97 | locus YGL227W, strain vid30, hits give low values 0.97 | locus YGL240W, strain doc1, hits give low values 0.988 | locus YGL253W, strain hxk2, hits give low values 0.966 | locus YHR013C, strain ard1, hits give low values 0.952 | locus YHR027C, strain rpn1, hits give low values 0.985 | locus YHR142W, strain chs7, hits give low values 0.994 | locus YJL092W, strain hpr5, hits give low values 0.987 | locus YJL095W, strain BCK1 (second series), hits give low values 0.993 | locus YJL115W, strain asf1, hits give low values 0.988 | locus YJL129C, strain trk1, hits give low values 0.975 | locus YJL154C, strain vps35, hits give low values 0.984 | locus YJL164C, strain tpk1, hits give low values 1 | locus YJL166W, strain qcr8, hits give low values 0.996 | locus YJL187C, strain SWE1, hits give low values 0.984 | locus YKL160W, strain elf1, hits give low values 1.01 | locus YKR026C, strain gcn3, hits give low values 0.976 | locus YKR091W, strain srl3, hits give low values 0.96 | locus YLL001W, strain dnm1, hits give low values 1.01 | locus YLL026W, hits give low values 0.993 | locus YLL041C, strain sdh2, hits give low values 0.996 | locus YLR027C, strain aat2, hits give low values 0.982 | locus YLR221C, strain rsa3, hits give low values 0.999 | locus YLR258W, strain gsy2, hits give low values 0.964 | locus YLR262C, strain YPT6 (second series), hits give low values 0.983 | locus YLR320W, strain mms22, hits give low values 0.993 | locus YLR342W, strain FKS1, hits give low values 0.963 | locus YLR357W, strain rsc2, hits give low values 1.02 | locus YLR370C, strain arc18, hits give low values 0.981 | locus YLR384C, strain iki3, hits give low values 0.97 | locus YML120C, strain ndi1, hits give low values 0.987 | locus YMR058W, strain fet3, hits give low values 0.975 | locus YMR125W, strain sto1, hits give low values 0.995 | locus YMR129W, hits give low values 0.966 | locus YMR205C, strain PFK2, hits give low values 0.957 | locus YMR231W, strain pep5, hits give low values 0.977 | locus YNL071W, strain lat1, hits give low values 0.982 | locus YNL209W, strain ssb2, hits give low values 0.988 | locus YNL248C, strain rpa49, hits give low values 1.02 | locus YNL322C, strain KRE1 (second series), hits give low values 0.969 | locus YNR049C, strain mso1, hits give low values 0.973 | locus YOR001W, strain rrp6, hits give low values 1.04 | locus YOR070C, strain gyp1, hits give low values 1.03 | locus YOR080W, strain dia2, hits give low values 0.982 | locus YOR083W, strain WHI5, hits give low values 1.01 | locus YOR106W, strain vam3, hits give low values 0.991 | locus YOR265W, strain rbl2, hits give low values 0.992 | locus YOR270C, strain vph1, hits give low values 0.856 | locus YOR290C, strain snf2, hits give low values 0.895 | locus YPL051W, strain arl3, hits give low values 0.993 | locus YPL078C, strain atp4, hits give low values 0.99 | locus YPL106C, strain sse1, hits give low values 0.985 | locus YPL240C, strain hsp82, hits give low values 0.947
